# According to PubChem BioAssay AID1851 (National Center for Advancing Translational Sciences (NCATS), 2009):
# Values joined by “and” are separate entries in the source; they are usually repeats but may differ in a detail not shown here. Identical values can stand only once. Out of some 16,000 compounds screened, about 2,600 (16%) were called active. Inconclusive results (about 20%) are left out. The call rests on the fitted dose curve; in most records, active means well fitted curve in the direction sought with a large enough effect; inconclusive means small, poorly fitted or top-dose-only effect, or effect the other way; inactive means no such curve, though single readings can be large or run the other way. The list is a sample of the results. A structure can be active in one record and inactive in another.
# Target: Cytochrome P450 2D6 (Homo sapiens) (UniProt P10635)
# Assay: Cytochrome panel assay with activity outcomes
# Conditions: recombinant CYP, pro-luciferin dealkylation, luminescence, p450-cyp2d6; series mostly up to 57.1 µM
# On the % scale 0 is the no-effect control and ±100 the full control effect.
# Chain of Cytochrome P450 2D6 (Homo sapiens) (P10635 whole entry, looked up): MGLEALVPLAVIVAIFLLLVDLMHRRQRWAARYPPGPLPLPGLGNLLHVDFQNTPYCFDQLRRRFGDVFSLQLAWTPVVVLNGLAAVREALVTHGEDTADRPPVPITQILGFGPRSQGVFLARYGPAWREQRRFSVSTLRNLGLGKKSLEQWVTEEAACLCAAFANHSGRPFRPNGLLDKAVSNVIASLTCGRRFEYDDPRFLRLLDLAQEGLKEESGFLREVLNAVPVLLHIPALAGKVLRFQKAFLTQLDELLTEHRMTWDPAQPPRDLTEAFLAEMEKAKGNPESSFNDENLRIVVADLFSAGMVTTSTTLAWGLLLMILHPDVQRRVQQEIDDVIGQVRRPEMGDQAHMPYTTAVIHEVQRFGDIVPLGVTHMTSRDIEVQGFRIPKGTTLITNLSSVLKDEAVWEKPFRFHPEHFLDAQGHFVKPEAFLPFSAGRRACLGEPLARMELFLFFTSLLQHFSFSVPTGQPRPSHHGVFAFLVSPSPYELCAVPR
SMILES,AC50,"activity, negative = inhibition"
CCc1ccc(NC(=O)C2CCN(S(=O)(=O)c3c(C)[nH]c(=O)[nH]c3=O)CC2)cc1,inactive,–
Cc1cc(C)c(C(N)=O)c(NC(=O)Nc2ccccc2)n1,inactive,–
CSC1=N/C(=C\c2ccc(C)cc2)C(=O)S1,inactive,–
O=C(Cn1cnc2ccccc21)NC(c1ccccc1)c1ccccc1,7.08 µM (active),–
CO[C@H]1COC(=O)[C@H](C)NC(=O)C/C=C\[C@@H](C)[C@@H](NS(=O)(=O)c2ccc(C)cc2)COC(=O)[C@H](OCc2ccccc2)/C=C\[C@@H]1C,–,-11.2% [at 11.4 µM] (inactive)
CN1Cc2c(N)cccc2[C@H](c2ccccc2)C1,31.6 µM (active) and 6.31 µM (active),–
O=C(Nc1ccc2ccccc2c1)c1onc2c1CCCC2,inactive,–
Cc1ccccc1NC1=C(C(=O)c2ccccc2)N(C)S(=O)(=O)c2ccccc21,inactive,–
CSc1nc(C)cc(Nc2ccc(O)c(CN3CCOCC3)c2)n1,–,-3.84% [at 11.4 µM] (inactive)
Cc1[nH]c2ccccc2c1-c1cc(-c2cc(-c3c(C)[nH]c4ccccc34)on2)no1,–,5.28% [at 11.4 µM] (inactive)
COc1ccc(C2/C(=C(/O)c3ccc4c(c3)CC(C)O4)C(=O)C(=O)N2CCN2CCOCC2)cc1 (centres undefined),inactive,–
CC1(C)C(=O)NC2=C1C(=O)C(=O)c1ccccc12,2.51 µM (active),–
COc1ccc(S(N)(=O)=O)cc1C(=O)NCCCN1CCN(c2cccc(Cl)c2)CC1,inactive,–
O=C(O)[C@H]1CN(CCCP(=O)(O)O)CCN1,inactive,–
Cc1ccc(Oc2nnc(-c3ccccc3)cc2C#N)cc1,inactive,–
CC1=C(\C=C/C(C)=C/C=C\C(C)=C\C(=O)O)C(C)(C)CCC1,inactive and 2 µM (active),–
FC(F)(F)c1ccccc1-c1nc(NC2CCNCC2)c2ccccc2n1,inactive,–
FC(F)(F)c1ccccc1-n1ccnc1,inactive,–
CC(C)NC[C@H](O)c1ccc(NS(C)(=O)=O)cc1,inactive,–
c1ccc(Oc2cc(-c3ccccc3)ncn2)cc1,inactive,–
CCCCCCC(C)n1cc(C(C)=O)c(=O)[nH]c1=O (centres undefined),inactive,–
Cc1nc(SCc2cccc(Oc3ccccc3)c2)n[nH]1,14.1 µM (active),–
CCc1nnc(NC(=O)CCC(=O)N2CCN(c3ccccn3)CC2)s1,inactive,–
Cc1ccc(NC(=O)/C(=C\c2cccc([N+](=O)[O-])c2)NC(=O)c2cccs2)cc1,inactive,–

SMILES,AC50,"activity, negative = inhibition"
CCOc1cc(/C=N/n2cnnc2)c(Br)cc1O,inactive,–
Cc1cc2cc(CNC(=O)CC(C)C)ccc2n1C,inactive,–
OCCCSCCO,–,-3.94% [at 11.4 µM] (inactive)
COc1ccc(-c2cc(C(F)(F)F)nc(N3CCCCC3)n2)cc1OC,inactive,–
CC1=CC(=O)CC(C)(C)[C@]1(O)/C=C\C(C)=C\C(=O)O,–,11.4% [at 11.4 µM] (inactive)
C/C(CCN1CCc2nc(-c3ccccc3)c(-c3ccccc3)cc2C1)=N\O[C@@H](C)CN1CCCCc2nc(C)c(C)cc21,–,-4.1% [at 11.4 µM] (inactive)
CC(C)n1c(=O)c2c(O)cc(=O)oc2c2ccccc21,inactive,–
C=CC[n+]1c(-c2ccc(C)cc2)csc1NNC(=O)Nc1ccccc1,3.16 µM (active),–
Cn1c(C(=O)N2COCC2(C)C)cc2c(=O)n3ccccc3nc21,inactive,–
Cc1ccc(C2CC(C(F)(F)F)n3nc(C(=O)NCCN4CCOCC4)cc3N2)cc1 (centres undefined),inactive,–
COC(=O)c1sc2ncccc2c1OCc1c(Cl)cccc1Cl,inactive,–
Cc1cc(C)nc(SCC(=O)Nc2ccccc2[N+](=O)[O-])n1,inactive,–
O=C(CN1CCN(C2CCCCC2)CC1)NCCC1=CCCCC1,15.8 µM (active),–
O=C(COc1ccc(/C=N/NC(=O)c2ccccc2)cc1)Nc1ccc([N+](=O)[O-])cc1,inactive,–
Nc1nc(=O)c2[nH]cnc2n1O,–,-6.92% [at 11.4 µM] (inactive)
COc1ccc(-c2cc([C@H](O)[C@@H]3CCCCN3)c3ccccc3n2)cc1,3.16 µM (active),–
COc1ccc(-n2c(=O)c(-c3cccc(F)c3)nc3cncnc32)cc1,inactive,–
Cc1noc(C)c1C(=O)N1CCC2(CCCN(C(=O)NC(C)C)C2)CC1,inactive,–
O=C1S/C(=C/c2ccc(N3CCOCC3)o2)C(=O)N1Cc1ccc(F)cc1,inactive,–
COCCn1c(=O)c(C)nc2cnc(Nc3cccc(OC)c3)nc21,inactive,–
Nc1nc2n[nH]nc2c(=O)[nH]1,inactive,–
Cc1cc(Cl)ccc1OCC(=O)NCc1ccncc1,2.82 µM (active),–
CC1=NN(c2ccccc2)C(=O)/C1=C\c1c(C)[nH]n(-c2ccccc2)c1=O,inactive,–
Cn1cc(-c2nc3cncnc3n(C3CC3)c2=O)c2ccccc21,inactive,–

SMILES,AC50,"activity, negative = inhibition"
CCOC(=O)C(NC(C)=O)C(=O)O (centres undefined),inactive,–
CCc1cc2c(nc1CC)CCN(CC/C(C)=N/O[C@@H](C)c1cc(-c3c(C)cc(C)cc3C)no1)C2,–,-13.3% [at 11.4 µM] (inactive)
COC(=O)N1CCC2(CCCN(C(=O)Nc3cccc(F)c3)C2)CC1,inactive,–
N[C@H](C(=O)N[C@@H]1C(=O)N2C(C(=O)O)=C(Cl)CS[C@@H]12)c1ccccc1,inactive,–
CC(C)COc1ccc(C(=O)Nc2scc(-c3ccc(Cl)cc3Cl)c2C(N)=O)cc1,inactive,–
CCc1ccc(OCC(=O)OC2CCS(=O)(=O)C2)cc1 (centres undefined),inactive,–
CNC(=O)[C@H]1O[C@H](n2cnc3c(NCc4cccc(I)c4)ncnc32)[C@@H](O)[C@@H]1O,inactive,–
CC1CC2=C(NC(=S)NC2c2ccc(F)cc2)/C(=C/c2ccc(F)cc2)C1 (centres undefined),inactive,–
O=c1[nH][nH]c(C(F)(F)F)c1C=Nc1ccccc1,inactive,–
Cc1ccc(S(=O)(=O)N[C@H](C(=O)N2CCC(C(=O)NCC(=O)O)CC2)C(C)C)cc1,inactive,–
CCN(CC)C(=O)C1CCCN(c2ccc([N+](=O)[O-])cc2/C=N/NC(=O)c2ccc([N+](=O)[O-])cc2)C1 (centres undefined),inactive,–
CCC(=O)N1CCN(c2ccc(NC(=O)c3cccs3)cc2)CC1,inactive,–
Clc1ccc(CSc2nccn2Cc2ccccc2)cc1,5.01 µM (active),–
O=C(c1ccncc1)N1CCC2(CC1)CN(C(c1ccccc1)c1ccccc1)C2,0.0251 µM (active),–
COc1ccc(Oc2c(C=O)c3ccccc3n2C)cc1,inactive,–
O=C1[C@H]2[C@H]3[C@H](O)[C@H](O)C/C(=N/OC[C@@H](O)COCc4ccco4)[C@@H]3CC[C@@H]2C(=O)N1C[C@@H]1CCCO1,–,3.77% [at 11.4 µM] (inactive)
COC(=O)/C=C/CSC1=N/C(=C/c2ccc(-n3cncn3)cc2)C(=O)N1,14.1 µM (active),–
COc1cc([C@@H](O)CO)ccc1OS(=O)(=O)O,inactive,–
CCCCCc1nnc(NC(=O)C(=O)OCC)s1,inactive,–
O=C(CCc1ccccc1)NNC(=O)c1ccco1,inactive,–
CN(Cc1ccco1)c1ccnc(-c2cccnc2)n1,7.94 µM (active),–
CCc1ccc(N(C(=O)c2snc(C(N)=O)c2N)C(C(=O)NCCC(C)C)c2c[nH]c3ccccc23)cc1 (centres undefined),inactive,–
CS(=O)(=O)N1CCC2(CC1)CN(C(c1ccccc1)c1ccccc1)C2,2.51 µM (active),–
NS(=O)(=O)c1cc2c(cc1C(F)(F)F)N[C@H](Cc1ccccc1)NS2(=O)=O,inactive,–

SMILES,AC50,"activity, negative = inhibition"
CO[C@@H]1COC(=O)[C@H](COCc2ccccc2)NC(=O)C/C=C\[C@@H](C)[C@H](OC)COC(=O)[C@@H](C)NC(=O)C/C=C\[C@H]1C,–,0.0549% [at 11.4 µM] (inactive)
O=C(c1cnccn1)N1CCC[C@@]2(CCN(Cc3cc(C(F)(F)F)cc(C(F)(F)F)c3)C2)C1,3.16 µM (active),–
COc1ccc(-c2nn(-c3ccccc3)cc2/C=N/NC(=O)c2ccc(Br)o2)cc1,inactive,–
CCn1c(CC(C)C)n[nH]c1=S,inactive,–
[O-][N+](CCO)(CCO)c1ncnc2nc[nH]c12,–,-0.262% [at 11.4 µM] (inactive)
CS(=O)(=O)N1CCN(c2ccc([N+](=O)[O-])c(NCc3ccccc3)c2)CC1,inactive,–
NC(=O)C1(N2CCCCC2)CCN(C(=S)Nc2ccc(Cl)cc2)CC1,inactive,–
CCCNc1nc(NCC)nc(OC)n1,inactive,–
O=C(NC1CCCCC1)C(c1cccs1)N(Cc1cccs1)C(=O)c1ccco1 (centres undefined),17.8 µM (active),–
CC1CC(C)CN(C(=O)CNS(=O)(=O)c2ccc(Br)s2)C1 (centres undefined),3.16 µM (active),–
Cn1c(=O)c2c(nc(N/N=C\c3ccccc3C(=O)O)n2C)n(C)c1=O,–,5.12% [at 11.4 µM] (inactive)
Cc1cccc(C)c1-n1c(SCC(=O)NCc2ccco2)nc2ccccc2c1=O,28.2 µM (active),–
CCC(C)NC(=O)C1c2cc(OC)c(OC)cc2C(=O)N(C)C1c1cccs1 (centres undefined),inactive,–
COc1cccc(=O)c2c(C)n(-c3cc(C)cc(C)c3)c(C)c12,inactive,–
CCC[C@@H]1C[C@@]1(CCC)C(NC(=O)OCc1ccccc1)c1ccc(-c2ccccc2)cc1 (some centres undefined),7.94 µM (active),–
COc1ccc(S(=O)(=O)N(CC(=O)N2CCCC2)Cc2ccccc2)cc1,inactive,–
O=C(Nc1cccc2ncccc12)c1cccc(F)c1,inactive,–
Cc1ncc([N+](=O)[O-])n1CCOC(=O)NC(NCc1ccccc1)C(Cl)(Cl)Cl (centres undefined),inactive,–
COCCNc1ncnc2ccc(-c3ccc(C(=O)N(C)C)cc3)cc12,inactive,–
COCC(=O)N1CCC2(CC1)CN(Cc1ccccc1OC)C2,inactive,–
N#CCCn1c(=O)c(-c2cccc(C#N)c2)nc2cnc(Oc3ccccc3)nc21,inactive,–
N#Cc1cccc(-c2ccc3ncnc(N4CCNCC4)c3c2)c1,inactive,–
